SW480 rerep: DNA re-replication induction in SW480 cells | SW480 DNA re-replication, Hoechst DNA content imaging, 48 h | Potency, µM (doses to about 46.1 µM), actives largely listed as activators | 340,000 compounds, 1.8% hits; note: nearly all actives have a fitted effect of over 55% in size
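Image-based read-out: total Hoechst fluorescence of nuclei (405 nm excitation, 500-530 nm emission), with hits raising the fraction of high-intensity nuclei. SW480 colon cells incubated 48 hr with compounds at 37 C.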
MCF10A rerep: induces DNA re-replication in MCF 10a normal breast cells; MCF 10A DNA re-replication, Hoechst nuclear intensity, 48 h; Potency, µM (highest dose often 46.1 µM), hits mostly activators; 350,000 compounds, 2.9% hits; note: nearly all actives have a fitted effect of over 50% in size
HT1080-NT tox: kills 2HG-producing HT-1080-NT fibrosarcoma cells. HT-1080-NT fibrosarcoma viability, CellTiter-Glo ATP luminescence, 48 h. Potency, µM (doses to about 46.1 µM), hits mostly cytotoxic. 360,000 compounds, 1.6% hits. AID 686970;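 note: NT is the 2HG producing partner of a matched IDH1 knockdown line; nearly all actives have a fitted effect of over 55% in size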
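Viability of the 2HG-overproducing fibrosarcoma line after 48 hours of compound exposure at 37 degrees C was determined by luminescence with CellTiter-Glo, and concentration-effect curves were then fitted and categorized.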
KB-V1 cytotox: KB-V1 MDR subline cytotoxicity | KB-V1 MDR cells viability, CellTiter-Glo, 72 h | Potency, µM (highest dose often 46.1 µM), most hits filed as cytotoxic | 400,000 compounds, 3.4% hits; note: nearly all actives have a fitted effect of over 60% in size
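Cytotoxicity toward P-gp-expressing KB-V1 cells was determined as loss of CellTiter-Glo luminescence after 72 h at 37 degrees C. Compounds were tested in quantitative HTS format across a concentration range, with curves fitted to normalized data.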
KB-3-1 tox: KB-3-1 parental cell cytotoxicity; AID 1347075; Potency, µM (highest dose often 46.1 µM), most hits filed as cytotoxic; 400,000 compounds, 1.4% hits; KB-3-1 viability, CellTiter-Glo ATP luminescence, 72 h; note: nearly all actives have a fitted effect of over 60% in size
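Cytotoxicity in the drug-sensitive parental line KB-3-1 was scored as loss of CellTiter-Glo luminescence following 72 h incubation with compound. Values come from curve fitting of normalized concentration-response data.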
HT1080 IDH1KD tx: HT-1080 IDH1 knockdown cell toxicity (counter line). HT-1080 IDH1 knockdown viability, ATP luminescence, 48 h. AID 686971. 360,000 compounds, 2% hits. Potency, µM (series often up to 46.1 µM), hits mostly cytotoxic
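IDH1KD HT-1080 cells, 750/well, RPMI + 5% FBS; compound pinned after 2 h settling; 48 h, 37 °C; CellTiter-Glo luminescence; % activity normalised to DMSO and no-cell wells; curves fitted, classed by r2 and efficacy.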
Numbers stand for hits; – = inactive; ? = inconclusive; · = not tested or not shown; [ ] = remark or other dose. Only some compounds are listed: those with a hit (about 8% of all), similar ones and a draw of the others. Calls come from the whole dose curve; as a rule, active = well fitted curve in the direction sought with a large enough effect; inconclusive = small, poorly fitted or top-dose-only effect, or another doubt; inactive = no such curve, though single readings can be large; an effect the other way counts as inactive or inconclusive.

SMILES | SW480 rerep | MCF10A rerep | HT1080-NT tox | KB-V1 cytotox | KB-3-1 tox | HT1080 IDH1KD tx
Cc1ccc(-n2ncc3c(=O)n(CC(=O)NCc4ccco4)cnc32)cc1C | ? | ? | ? | ? | 23.1µM | ?
COc1cc(NC(=O)c2sc3nc(C)nc(N4CCOCC4)c3c2C)cc(OC)c1OC | – | – | – | 23µM | – | –
O=C(O)c1cc(NN=C2CCN(Cc3ccccc3)CC2)ccc1Cl | – | – | – | – | – | –
O=C1C=CC(=O)C(CNc2ccc(C(=O)OCc3ccccc3)cc2)=C1 | ? | ? | 16.4µM | 20.6µM | 20.6µM | 10.3µM
Cc1cc(C)cc(NC(=O)/C(C#N)=C/c2cn(CC(=O)NCc3ccco3)c3ccccc23)c1 | ? | – | 10.3µM | ? | ? | 9.2µM
O=C(O)c1cccc(NC(=O)c2ccccc2)c1 | – | – | – | ? | – | –
CCn1c(/N=C/c2c[nH]c3ccccc23)nc2ccccc21 | – | – | – | – | – | ?
Cc1ccn2cc(C34CC5CC(CC(C5)C3)C4)nc2c1 | 20.6µM | ? | – | – | – | –
FC(F)(F)c1cnc(N2CCCN(C(=S)Nc3ccccc3)CC2)c(Cl)c1 | ? | ? | ? | ? | – | 23.1µM
COc1ccc(OC)c(NC(=O)CSc2nnc(-c3cnccn3)n2C)c1 | – | – | – | – | – | –
C=CCN1C(=O)C(CC(=O)Nc2ccc(OC)cc2)SC1=Nc1ccc(S(N)(=O)=O)cc1 (configuration not stated) | – | – | – | – | ? | –
NC(=O)c1sc2nc(N3CCOCC3)c3c(c2c1N)CCCC3 | – | ? | – | ? | – | –
O=C(NC1CCCCC1)N(CCO)Cc1cc2cc3c(cc2[nH]c1=O)OCCO3 | – | – | – | – | – | –
CCc1oc2ccccc2c1C(=O)c1cc(I)c(O)c(I)c1 | – | 3.76µM | · | · | · | ·
CC1=C(C#N)C(c2ccccc2)C2=C(N1)c1ccccc1C2=O (configuration not stated) | 8.2µM | 1.5µM | ? | 3.3µM | 2.1µM | –
COc1cccc(S(=O)(=O)Nc2ccc3c(c2)C(=O)N(C)C[C@H](OC)[C@H](C)CN(Cc2ccccc2F)[C@@H](C)CO3)c1 | · | · | ? | 15µM | ? | ?
CC1CCC(C(C)C)C(OC(=O)C[n+]2cc(-c3ccc(Cl)cc3)n3c2CCCCC3)C1 (configuration not stated) | ? | ? | 21µM | – | ? | 21µM
c1ccc(C2=NNC(=NC3CC3)SC2)cc1 | – | – | ? | – | ? | 17.8µM
CN(C)S(=O)(=O)N(CC(=O)N1CCC(Cc2ccccc2)CC1)c1ccccc1 | – | – | – | – | – | –
COc1ccccc1/C=C/C(=O)OCC(=O)NCc1ccc2c(c1)OCO2 | – | – | – | – | – | –
Cc1ccc(NC(=O)/C(C#N)=C/c2cc(C)n(-c3ccc(F)cc3)c2C)cc1C | · | · | · | – | – | ·
CCN(CC)c1ncnc2c1nnn2C | – | – | – | – | – | –
CCOC(=O)c1cnc(-n2nc(C)cc2C)nc1N(CC)CC | ? | – | ? | 1.64µM | – | 1.58µM
CN(CCCNC(=O)C1CCN(S(=O)(=O)c2cccc3nsnc23)CC1)Cc1ccccc1 | – | – | – | – | – | –
Cc1ccc[n+](CC(=O)Nc2cccc([N+](=O)[O-])c2)c1 | – | – | – | ? | – | –
SMILES | SW480 rerep | MCF10A rerep | HT1080-NT tox | KB-V1 cytotox | KB-3-1 tox | HT1080 IDH1KD tx
COc1ccc(C(OCC(O)CN(C)C2CCCCC2)c2ccc(OC)cc2)cc1 (configuration not stated) | – | – | ? | ? | – | ?
COc1cccc(N(CC(=O)Nc2ccc3c(c2)OCO3)S(=O)(=O)c2ccccc2)c1 | – | – | – | 16µM | – | –
O=C(C1CCCN(c2ncnc3c2nc2n3CCCCC2)C1)N1CCCCC1 (configuration not stated) | – | – | – | – | – | –
CCOc1ccc(C(CCc2ccccc2)NC(=O)c2ccccc2)cc1OCC (configuration not stated) | – | – | – | 9.2µM | – | ?
CC(=O)Nc1ccc2c(c1)CCc1ccccc1-2 | – | – | – | – | – | –
O=C(Nc1ccc(S(=O)(=O)NC2=NCCCCC2)cc1)c1ccc2ccccc2n1 | – | – | – | 23µM | – | –
O=C(CCS(=O)(=O)c1ccc(Cl)cc1)N1CCCc2ccccc21 | – | – | – | ? | – | –
CCOCCCNC(=O)/C(C#N)=C/c1cc(Br)c(O)c(Br)c1 | 8.2µM | 12µM | 2.3µM | 3.7µM | 6.5µM | 2.1µM
CN(CCc1ccccc1)C(=O)c1ccc(NC(=O)Cc2cccc(NC(=O)C3CCN(C(=O)C4CCCC4)CC3)c2)cc1 | –[9.22 µM] | ? | – | – | – | –
CCOc1ccc(/C=C2\SC(=S)N(CC(=O)NCCCN3CCOCC3)C2=O)cc1 | – | – | – | – | – | –
O=C(CN1CCCCC1)Nc1c2c(nc3ccccc13)N(c1ccccc1)CC2 | ? | ? | 11.6µM | ? | – | 16.4µM
Cc1ccccc1NC(=O)c1ccc2c(c1)C(=O)N(CC(C)C)C2=O | – | – | – | – | – | –
O=C(c1ccc([N+](=O)[O-])cc1)N1CCOC12CCN(c1ncc(C(F)(F)F)cc1Cl)CC2 | –[9.22 µM] | – | – | – | – | –
COc1ccc(C(=O)NC2CCCc3c2cnn3-c2cc(F)cc(F)c2)c(OC)c1OC (configuration not stated) | – | ? | ? | 18.4µM | ? | ?
O=C1NC(=Nc2ccc(O)cc2)S/C1=C\C=C\c1ccco1 | ? | ? | 1.3µM | 2.31µM | 3.26µM | 1.46µM
CC(C)c1nnc(-c2ccc(Cl)cc2)c(N(C)C)n1 | – | – | – | 20.6µM | – | –
CCOc1ccc(/C=C/c2[nH]c(=O)[nH]c(=O)c2[N+](=O)[O-])cc1 | – | ? | – | – | – | –
Nc1c(C(=O)OCC(=O)Nc2ccc(Cl)cc2[N+](=O)[O-])[nH]c(=O)[nH]c1=O | – | 23.1µM | – | – | – | –
CN1CCC(Oc2ccc(Sc3ccccc3)cc2)CC1 | – | – | – | ? | ? | –
O=C1/C(=C/c2ccncc2)SC(=S)N1Nc1ccccc1 | ? | ? | ? | – | – | 5.8µM
Clc1cccc(OCCN2CCOCC2)c1 | – | – | – | – | – | –
O=C(Nc1ccc2c(c1)OCCO2)C(c1ccnc2ccccc12)n1c(=O)c(-c2ccco2)nc2ccccc21 (configuration not stated) | · | · | – | – | – | –

Source: PubChem BioAssay
